PLK1 PBD block: blocks phosphopeptide binding to human PLK1 polo-box domain | P53350 | Plk1 PBD binding of FITC phosphopeptide, fluorescence polarization | Potency, µM, inactives show max response, negative = inhibition, usual class: inhibitors | hit rate 2.8% among 360,000 | AID 720504; further: potency means the concentration at half of the fitted maximal effect; series mostly up to about 57 µM; on the % scale 0 is the no-effect control and ±100 the full control effect; nearly all actives have a fitted effect of over 65% in size
HP1b chromo inh: blocks HP1-beta chromodomain binding to methylated histone tails; Potency, µM (highest dose often 114 µM), for the others: top-dose activity change, negative = inhibition, most hits filed as inhibitors; hit rate 0.56% among 390,000; AID 540317; AlphaScreen HP1-beta / biotin-H3K9me3 peptide binding; further: potency means the concentration at half of the fitted maximal effect; nearly all actives have a fitted effect of over 70% in size
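AlphaScreen: HP1-beta (50 nM) preformed 30 min with biotin-H3(1-18)K9me3 peptide (50 nM) in PBS pH 7.4, 0.01% Tween-20. Compound added for 30 min at RT, then streptavidin donor/nickel chelate acceptor beads (10 ug/mL) for 30 min.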
G9a block: inhibitors of human histone lysine methyltransferase G9a; Q96KQ7; G9a H3K9 monomethylation, AlphaScreen, 2 h; Potency, µM (series often up to 102 µM), for the others: at the top dose activity, negative = inhibition, most hits filed as inhibitors; hit rate 8.8% among 350,000; further: potency means the concentration at half of the fitted maximal effect; on the % scale 0 is the no-effect control and ±100 the full control effect; nearly all actives have a fitted effect of over 75% in size
Target sequence (Q96KQ7 913-1193 limits assumed): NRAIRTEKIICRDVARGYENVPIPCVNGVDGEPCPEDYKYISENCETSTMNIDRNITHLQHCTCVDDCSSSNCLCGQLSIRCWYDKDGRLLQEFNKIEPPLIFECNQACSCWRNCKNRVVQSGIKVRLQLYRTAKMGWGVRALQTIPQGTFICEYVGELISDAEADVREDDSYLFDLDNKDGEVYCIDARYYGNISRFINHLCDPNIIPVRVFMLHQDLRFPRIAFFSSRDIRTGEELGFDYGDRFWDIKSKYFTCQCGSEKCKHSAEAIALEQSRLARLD
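Chemiluminescent proximity detection of H3K9 monomethylation, read after 10 min bead incubation in the dark. Reaction: 20 nM G9a, 500 nM biotin-H3K9 peptide, 20 uM SAM cofactor, 2 h, room temperature, following 15 min enzyme-compound preincubation.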
JMJD2A Tudor inh: blocks the human JMJD2A Tudor domain; hit rate 4.4% among 390,000; O75164; Potency, µM (titrated, usually from 114 µM), inactives show at the highest dose activity change, negative = inhibition, hits mostly inhibitors; AlphaScreen JMJD2A-Tudor / H3K4me3 peptide binding; further: potency means the concentration at half of the fitted maximal effect; on the % scale 0 is the no-effect control and ±100 the full control effect; nearly all actives have a fitted effect of over 50% in size
BAZ2B block: blocks human BAZ2B; Q9UIF8; AlphaScreen BAZ2B-H3K14Ac peptide displacement; Potency, µM (titrated, usually from 114 µM), inactives show at the highest dose activity change, negative = inhibition, hits mostly inhibitors; hit rate 4.4% among 360,000; AID 504333; further: potency means the concentration at half of the fitted maximal effect; on the % scale 0 is the no-effect control and ±100 the full control effect; nearly all actives have a fitted effect of over 60% in size
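AlphaScreen displacement: compounds (up to 110uM) incubated 30 min at room temperature with a preformed 50 nM BAZ2B/50 nM biotinylated H3K14Ac peptide complex in PBS pH 7.4 with Tween-20. Donor and acceptor beads at 10 ug/mL final added, 20 min light-protected before reading.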
PI5P4K alpha inh: blocks human PI5P4K alpha kinase activity | P48426 | PI5P4Kalpha enzyme, ADP-Glo luminescence, 60 min; hits give low values | max response, % | hit rate 1.2% among 330,000; active means max response of -50% or lower; inconclusive means between -30% and -50%; inactive means -30% or higher; further: value at the top dose of about 77 µM; on the % scale 0 is the no-effect control and ±100 the full control effect
Target sequence (P48426 whole entry, looked up): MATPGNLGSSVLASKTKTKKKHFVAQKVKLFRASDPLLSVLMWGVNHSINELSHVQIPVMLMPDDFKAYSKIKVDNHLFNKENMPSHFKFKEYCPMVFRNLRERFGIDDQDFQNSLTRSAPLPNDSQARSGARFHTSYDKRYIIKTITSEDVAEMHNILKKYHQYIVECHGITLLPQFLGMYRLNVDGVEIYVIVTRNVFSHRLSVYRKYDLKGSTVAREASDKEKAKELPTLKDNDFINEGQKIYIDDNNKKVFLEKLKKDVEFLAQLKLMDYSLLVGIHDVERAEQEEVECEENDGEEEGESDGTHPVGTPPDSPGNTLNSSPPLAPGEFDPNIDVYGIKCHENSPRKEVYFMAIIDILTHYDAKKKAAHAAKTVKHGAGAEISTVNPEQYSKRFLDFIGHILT
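Controls without substrate or without enzyme flank wells where PI5P4Kalpha converts substrate using 5 microM ATP (final). Incubation lasts 60 minutes at room temperature; ADP formed is read by ADP-Glo luminescence.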
Starred values were filed as active, the others as inactive; [ ] = remark or other dose. The list is not random: actives were taken first. Their share in the collection is about 12%. Unless noted, the call rests on the fitted dose curve; in most records, active means well fitted curve in the direction sought with a large enough effect; inconclusive means small, poorly fitted or top-dose-only effect, or another doubt; inactive means no such curve, though single readings can be large; an effect the other way counts as inactive or inconclusive.

Results for COc1ccc(OC)c(CN2CCN(C(=O)COc3cccc(C)c3)CC2)c1 ?
PLK1 PBD block: -2%; HP1b chromo inh: inconclusive; G9a block: 7.1µM*; JMJD2A Tudor inh: 3.5µM*; BAZ2B block: inconclusive; PI5P4K alpha inh: 2

Results for CC1/C=C/C=C/CC/C=C/C=C/C=C/C=C/C(OC2OC(C)C(O)C(N)C2O)CC2O[C@](O)(CC(O)C(O)CCC(O)CC(O)CC(O)CC(=O)OC(C)C(C)C1O)CC(O)C2C(=O)O (stereo partly specified) ?
G9a block: -15%[2.33 µM]

Results for O=C(OCC(=O)c1ccc([N+](=O)[O-])cc1)/C(=C/c1ccc(Cl)cc1)NC(=O)c1ccccc1 ?
PLK1 PBD block: -7%; HP1b chromo inh: 44%; G9a block: 7.9µM*; JMJD2A Tudor inh: -13%; BAZ2B block: -11%; PI5P4K alpha inh: -3

What do the screens show for `Cc1ccc(-n2c(=O)c3ccc(C(=O)NCc4ccccc4Cl)cc3n(CC(=O)Nc3cccc(Cl)c3)c2=O)cc1`?
HP1b chromo inh: 61%; G9a block: 26%[59 µM]; JMJD2A Tudor inh: -5%

Results for CC(=O)Nc1nc(CCl)cs1 ?
PLK1 PBD block: -23%; HP1b chromo inh: 32%; G9a block: 20µM*; JMJD2A Tudor inh: -30%; BAZ2B block: -19%; PI5P4K alpha inh: inconclusive

How did O=c1c2ccccc2[nH]c(=S)n1-c1cccnc1 do in these assays?
PLK1 PBD block: -1%; HP1b chromo inh: 55%; JMJD2A Tudor inh: -6%; BAZ2B block: -2%; PI5P4K alpha inh: 2

What do the screens show for `C=CCn1c(O)c(C(C)=O)c(=O)[nH]c1=O` (tested in a mixture with another compound)?
PLK1 PBD block: 0%; HP1b chromo inh: 14%; G9a block: 45µM*; JMJD2A Tudor inh: -26%; BAZ2B block: -38%; PI5P4K alpha inh: -16

How did C[N+]1(C)CCO[C@](O)(c2ccc(-c3ccc([C@]4(O)C[N+](C)(C)CCO4)cc3)cc2)C1 do in these assays?
G9a block: 13%[21.5 µM]

What do the screens show for `CCN1CCN(Cc2ccccc2C)CC1`?
PLK1 PBD block: -7%; HP1b chromo inh: 20%; G9a block: 3%[12.7 µM]; JMJD2A Tudor inh: -19%; BAZ2B block: 6%; PI5P4K alpha inh: 16

What do the screens show for `O=C(NCc1nnc(SCC(=O)N2CCN(c3ccccc3)CC2)o1)c1ccco1`?
PLK1 PBD block: 27µM*; HP1b chromo inh: -4%; G9a block: -8%[59 µM]; JMJD2A Tudor inh: inconclusive; BAZ2B block: -3%; PI5P4K alpha inh: -6

What do the screens show for `CC1CCCC(C2(O)C(=O)Nc3ccccc32)C1=O` (stereo unspecified)?
PLK1 PBD block: -6%; HP1b chromo inh: 4%; G9a block: 1.8µM*; JMJD2A Tudor inh: -6%; BAZ2B block: -33%; PI5P4K alpha inh: -5

Results for O=C(c1ccncc1)N1CCC[C@@]2(CCN(Cc3nccs3)C2)C1 ?
G9a block: -2%[12.7 µM]

Results for CCC(C)c1ccc(N2C(=O)NC(=O)/C(=C/c3cccn3CCOc3ccc(C)cc3)C2=O)cc1 (stereo unspecified) ?
PLK1 PBD block: -27%; HP1b chromo inh: 23%; G9a block: 27%[59 µM]; JMJD2A Tudor inh: -25%; BAZ2B block: -9%; PI5P4K alpha inh: -58*

How did CCN(CC)CCN=Cc1c(O)n(Cc2ccco2)c(=O)[nH]c1=O do in these assays?
PLK1 PBD block: -9%; HP1b chromo inh: -12%; JMJD2A Tudor inh: -9%; BAZ2B block: -5%; PI5P4K alpha inh: 0

How did CN1CCN(S(=O)(=O)c2cccc(C(=O)N3CCN(c4ccccc4F)CC3)c2)CC1 do in these assays?
PLK1 PBD block: -4%; HP1b chromo inh: 18%; G9a block: 2µM*; JMJD2A Tudor inh: -17%; BAZ2B block: 7%; PI5P4K alpha inh: -20

What do the screens show for `O=C(COc1ccc(S(=O)(=O)N2CCCCC2)cc1)N1CCN(Cc2ccccc2)CC1`?
PLK1 PBD block: -7%; HP1b chromo inh: 25%; G9a block: 45µM*; JMJD2A Tudor inh: -12%; BAZ2B block: -2%; PI5P4K alpha inh: 3

How did CCCCCCOc1ccc(CN2CCN(C)CC2)cc1 do in these assays?
PLK1 PBD block: -2%; HP1b chromo inh: -7%; G9a block: inconclusive; JMJD2A Tudor inh: inconclusive; BAZ2B block: -9%

Results for O=C(COc1ccc(S(=O)(=O)N2CCOCC2)cc1)N1CCN(Cc2ccc3c(c2)OCO3)CC1 ?
PLK1 PBD block: -4%; HP1b chromo inh: 11%; G9a block: 0%; JMJD2A Tudor inh: -16%; BAZ2B block: 1%

How did C[C@@H]1CCc2cc(F)cc3c(=O)c(C(=O)O)cn1c23 do in these assays?
G9a block: 17%[21.5 µM]

What do the screens show for `Cc1ccc(-n2c(=O)[nH]c3ccccc3c2=O)cc1[N+](=O)[O-]`?
PLK1 PBD block: -16%; PI5P4K alpha inh: 1

How did CCCCCCCCCCCCCCCCOC[C@@H](O)COP(=O)([O-])OCC[N+](C)(C)C do in these assays?
G9a block: 26%[59 µM]

What do the screens show for `CCn1c(O)c(/C=N/NC(=O)c2ccncc2)c(=O)[nH]c1=S`?
PLK1 PBD block: -3%; HP1b chromo inh: 48%; G9a block: -22%[59 µM]; JMJD2A Tudor inh: 71µM*; BAZ2B block: 35µM*; PI5P4K alpha inh: -27

How did S=c1[nH]nc(-c2ccco2)n1Cc1ccccc1 do in these assays?
PLK1 PBD block: -10%; HP1b chromo inh: -6%; G9a block: inconclusive; JMJD2A Tudor inh: 7.1µM*; BAZ2B block: -25%; PI5P4K alpha inh: 4

What do the screens show for `Cc1ccc(NC(=O)Cn2cc(C(=O)c3ccccc3)c3ccccc32)cc1`?
HP1b chromo inh: 38%; G9a block: -8%[59 µM]; JMJD2A Tudor inh: 40µM*; BAZ2B block: -20%

Results for CN(C[C@H](Cc1ccccc1)N(C[C@H](Cc1ccccc1)N(CCC(C)(C)C)N=O)N=O)N=O ?
PLK1 PBD block: -20%; HP1b chromo inh: 37%; G9a block: 2%[12.7 µM]; JMJD2A Tudor inh: inconclusive; BAZ2B block: inconclusive; PI5P4K alpha inh: 4

How did O=C(COc1ccccc1)N1CCN(C2CCCC2)CC1 do in these assays?
PLK1 PBD block: 3%; HP1b chromo inh: -55%; G9a block: 10µM*; JMJD2A Tudor inh: 7.9µM*; BAZ2B block: -106%; PI5P4K alpha inh: 0

How did COc1ccc(CCNCc2ccccc2F)cc1OC do in these assays?
PLK1 PBD block: -2%; HP1b chromo inh: 19%; G9a block: -7%[59 µM]; JMJD2A Tudor inh: -4%; BAZ2B block: -4%; PI5P4K alpha inh: -6

Results for CCOc1ccc(CN(CCc2ccc3c(c2)OCO3)Cc2cccc(Br)c2)cc1 ?
HP1b chromo inh: inconclusive; G9a block: inconclusive; JMJD2A Tudor inh: 5µM*; BAZ2B block: inconclusive

What do the screens show for `CN[C@H](CC(C)C)C(=O)N[C@H]1C(=O)N[C@@H](CC(N)=O)C(=O)N[C@@H]2C(=O)N[C@H]3C(=O)N[C@H](C(=O)N[C@H](C(=O)O)c4cc(O)cc(O)c4-c4cc3ccc4O)[C@H](O)c3ccc(c(Cl)c3)Oc3cc2cc(c3O[C@@H]2O[C@H](CO)[C@@H](O)[C@H](O)[C@@H]2O[C@H]2C[C@](C)(N)[C@H](O)[C@H](C)O2)Oc2ccc(cc2Cl)[C@H]1O`?
G9a block: 2%[59 µM]

Results for N#C/C(=C(/O)c1ccc(S(=O)(=O)N(CCCl)CCCl)cc1)c1nc2ccccc2[nH]1 ?
PLK1 PBD block: -3%; HP1b chromo inh: 58%; G9a block: 23%[12.7 µM]; JMJD2A Tudor inh: -16%; BAZ2B block: -11%; PI5P4K alpha inh: -10

Results for CCCCc1nn2c(=O)cc(COC(=O)Cc3ccccc3)nc2s1 ?
HP1b chromo inh: -11%; G9a block: 0%[59 µM]; JMJD2A Tudor inh: -20%; BAZ2B block: -2%

Compound activity as filed in PubChem BioAssay.
